Assay results reported in PubChem BioAssay (Tox21).
Records with an inconclusive call do not appear. A call without a number means that no potency is given here. Unmarked numbers belong to inactive results. Activity calls are given as the source filed them. Calls follow the shape of the dose curve; as a rule, active = well fitted cell-killing curve with a large enough effect in the repeat runs; inconclusive = weak or mixed curves, or effect the other way; inactive = flat fitted curve, though single readings scatter.

Assays:
[1] = cAMP Responsive Elements (CRE) small molecule antagonists, cell-based qHTS assay: qHTS cell viability counter screen (AID 2060913); also: nearly all actives have a fitted effect of over 40% in size
How it was run: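 HEK293T CRE-bla, 2,000 cells/well, 18 h preincubation; cpd in DMSO + NKH477 0.25 uM final, 3 h 37 C/5% CO2; LiveBLAzer 2 h RT, then CellTiter-Glo 30 min RT, luminescence.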

[2] = cAMP Responsive Elements (CRE) small molecule agonists, cell-based qHTS assay: qHTS cell viability counter screen (AID 2060914);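 also: viability read after 3 h of compound exposure; nearly all actives have a fitted effect of over 50% in size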
How it was run: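 Cytotoxicity counter screen multiplexed with the CRE-bla reporter assay in HEK 293T cells: 3 h compound exposure at 37 °C, followed by CellTiter-Glo luminescence measured in the same wells.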

Compound	Potency [1]	Potency [2]	viability change, negative = cytotoxic [1]	activity change, negative = cytotoxicity [2]
CO[C@]12C[C@@H](COC(=O)c3cncc(Br)c3)CN(C)[C@@H]1Cc1cn(C)c3cccc2c13	inactive	inactive	–	–
CCCCCCCCCCCC[N+](C)(C)CC(=O)[O-]	inactive	inactive	–	–
OCCN(CCO)c1nc(N2CCCCC2)c2nc(N(CCO)CCO)nc(N3CCCCC3)c2n1	inactive	inactive	–	–
C=CCn1c(=O)n([C@@H]2O[C@H](CO)[C@@H](O)[C@H]2O)c2nc(N)[nH]c(=O)c21	inactive	inactive	–	–
O=C(O)CC(C(=O)O)C(CC(=O)O)C(=O)O (stereo not drawn)	inactive	inactive	–	–
O=C(CCCCCCC(=O)Nc1ccccc1)NO	inactive	inactive	–	–
CN(C)CC[C@@H](c1ccc(Br)cc1)c1ccccn1	inactive	inactive	–	–
OC(CCl)CCl	inactive	inactive	–	–
OC/C(Br)=C(\Br)CO	inactive	inactive	–	–
CC(C)=CCCC(C)CC=O (stereo not drawn)	inactive	inactive	–	–
Cc1cc(Nc2ccc(O)cc2)ccc1N	inactive	inactive	–	–
CC12CC3CC(C)(C1)CC(N)(C3)C2	inactive	inactive	–	–
CCCCCCCCCCCC(=O)OCC	inactive	inactive	–	–
c1ccc2c(c1)Oc1ccccc1S2	inactive	inactive	–	–
O=C(O)CONC(=O)c1ccccc1	inactive	inactive	–	–
CC[N+](CC)(CCNC(=O)C(=O)NCC[N+](CC)(CC)Cc1ccccc1Cl)Cc1ccccc1Cl	inactive	inactive	–	–
CCCCCCCC/C=C\CCCCCCCC(=O)OC[C@@H](O)[C@H]1OC[C@H](O)[C@H]1O	inactive	inactive	–	–
CCOC(=O)[C@H](C)O	inactive	inactive	–	–
c1coc(CNc2ncnc3nc[nH]c23)c1	inactive	inactive	–	–
COc1ccc(NC(=O)CC(C)=O)cc1	inactive	inactive	–	–
Clc1ccc2c(Cl)ccnc2c1	inactive	inactive	–	–
O=C(O)c1cc(C(=O)O)cc(S(=O)(=O)O)c1	inactive	inactive	–	–
CCCCCCCC/C=C\CCCCCCCCCCCC(=O)O	inactive	inactive	–	–
CC(=O)OCC(C)C	inactive	inactive	–	–
CC/C=C\CCO	inactive	inactive	–	–
O=S(=O)(Oc1ccc(Cl)cc1)c1ccccc1	inactive	inactive	–	–
O=C1c2ccccc2C(=O)C1c1ccccc1	inactive	inactive	–	–

Compound	Potency [1]	Potency [2]	viability change, negative = cytotoxic [1]	activity change, negative = cytotoxicity [2]
CCc1ccc(C)cc1	inactive	inactive	–	–
COC(=O)c1cc(Cl)ccc1OC	inactive	inactive	–	–
C=CCNC(N)=S	inactive	inactive	–	–
C=C[C@@H](C)CCC=C(C)C	inactive	inactive	–	–
CN1CCCC(n2nc(Cc3ccc(Cl)cc3)c3ccccc3c2=O)CC1 (stereo not drawn)	inactive	inactive	–	–
CCOC(=O)c1ccc(C2CCC(NC[C@H](O)COc3ccc(O)c(NS(C)(=O)=O)c3)CC2)cc1 (stereo partly drawn)	inactive	inactive	–	–
C=C[Si](C)(C)Cl	–	–	-0.015% [at 8.39 µM]	-1.19% [at 8.39 µM]
CN(C)CCN(C)CCO	inactive	inactive	–	–
OC[C@]1(O)OC[C@@H](O)[C@H](O)[C@@H]1O	inactive	inactive	–	–
CCN(CC)CCOc1ccccc1C(=O)CCc1ccccc1	inactive	inactive	–	–
Cc1cc(Br)ccc1NC(=O)CCl	inactive	inactive	–	–
CCN(CC)CCOC(=O)c1ccc(N)cc1	inactive	inactive	–	–
CCn1cc(C(=O)O)c(=O)c2cc(F)c(N3CCNCC3)cc21	inactive	inactive	–	–
CCCCCCCCCCCCCCCCC(=O)O	inactive	inactive	–	–
CC1(C)[C@@H]2CC[C@@]1(C)[C@H](O)C2	inactive	inactive	–	–
Cc1nc2c([nH]1)c(=O)n(C)c(=O)n2Cc1ccco1	inactive	inactive	–	–
Cc1cc(O)cc2c1O[C@](C)(CCC[C@H](C)CCC[C@H](C)CCCC(C)C)CC2	inactive	inactive	–	–
CCN(O)CC	inactive	inactive	–	–
CC1CCc2c(N3CCC(O)CC3)c(F)cc3c(=O)c(C(=O)O)cn1c23 (stereo not drawn)	inactive	inactive	–	–
CCOC(=O)C(F)(F)F	inactive	inactive	–	–
FC1(F)C(F)(F)C(F)(F)C2(F)C(F)(F)C(F)(F)C(F)(F)C(F)(F)C2(F)C1(F)F (stereo not drawn)	inactive	inactive	–	–
COc1ccc2nc(S(=O)Cc3ncc(C)c(OC)c3C)[nH]c2c1 (stereo not drawn)	inactive	inactive	–	–
CCC(C)COC(=O)CC(C)C (stereo not drawn)	inactive	inactive	–	–
CCCCc1ccc2nc(NC(=O)OC)[nH]c2c1	inactive	inactive	–	–
CCCCOC(=O)CCCCC(=O)OCCCC	inactive	inactive	–	–
CCCCCCOCCOCCO	inactive	inactive	–	–
c1cnc2c(n1)CCCC2	inactive	inactive	–	–
